Experimental data as given in PubChem BioAssay (NCI).
This is part of a sample that, as a whole, favours compounds with a hit. Of some 83,000 tested, about 20% had one in any assay.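 In brief: 96-well plates, 48 h treatment, single concentration, percent growth endpoint.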 Values without a mark were called inactive. Activity calls are given as the source filed them. Rule for the calls: active = growth percent below 10; inactive = the rest.

Tested on: HS 578T breast
Assay: NCI-60 one-dose screen, 48 h (100 = growth as untreated, 0 = no growth, -100 = all killed)
Conditions: 10 µM unless noted

Row | SMILES | growth
1 | CC1(C)CC[C@]2(C(=O)O)CC[C@]3(C)C(=CCC4[C@@]5(C)C[C@@H](O)[C@@H]6OC(c7ccco7)OC[C@@]6(C)C5CC[C@]43C)C2C1 (some centres not stated) | 31.2%
2 | C/C(=N\N=C\c1cc([N+](=O)[O-])ccc1Cl)c1ccc2c(c1)Nc1ccccc1S2 | 27.1%
3 | CN(C)c1nc(NCCNS(=O)(=O)c2ccc(C3=Nc4c(N)nc(N)nc4NC(c4ccc(C(F)(F)F)cc4)C3)cc2)nc(Nc2ccc(F)cc2)n1 (configuration not stated) | 27.1%
4 | Cn1cc(-c2cc(N)n3nc(-c4cn(C)c5ccc(Cl)cc45)cc3n2)c2ccccc21 | 113%
5 | COc1cc2c(c(OC)c1OC)C(=O)CC(c1cccc(NC(=O)c3cc(NC(=O)[C@H](CO)NC(=O)OC(C)(C)C)ccc3Cl)c1)O2 (some centres not stated) | 28.7%
6 | CC(=O)c1cccc(NC(=O)CCC(=O)NS(=O)(=O)c2ccc(C)cc2)c1 | 111%
7 | C#CCOc1ccc(/C=N/Nc2nc(-c3ccc(F)cc3)cs2)cc1OC | 81.2%
8 | CC1(C)CC[C@]2(C(=O)O)CC[C@]3(C)C(=CCC4[C@@]5(C)C[C@@H](O)[C@@H]6OC(c7ccccc7Br)OC[C@@]6(C)C5CC[C@]43C)C2C1 (some centres not stated) | 31.9%
9 | COc1cc2oc(-c3cccc(C(=O)Nc4ccc(Cl)cc4)c3)cc(=O)c2c(OCCNC(=O)[C@H](CCC(=O)OC(C)(C)C)NC(=O)OC(C)(C)C)c1OC | 92.6%
10 | CCCCc1c(Nn2cnnn2)no[n+]1[O-] | 58.6%
11 | CC(=O)OCC1OC(OC2C(COC(C)=O)OC(n3cc(COc4ccc5ccc(=O)oc5c4)nn3)C(OC(C)=O)C2OC(C)=O)C(OC(C)=O)C(OC(C)=O)C1OC(C)=O (configuration not stated) | 89.2%
12 | COc1ccc2oc3c4[nH]c5ccccc5c4c4c(c3c2c1)C(=O)N(C(=O)OC(C)(C)C)C4=O | -1.85% (active)
13 | O=C(c1ccccc1)c1ccc2nc(-c3ccc(F)cc3)[nH]c2c1 | 65.1%
14 | CC1(C)CC[C@]2(C(=O)Nc3ccc(Br)cc3)CC[C@]3(C)C(=CCC4[C@@]5(C)C[C@@H](O)[C@H](O)[C@@](C)(CO)C5CC[C@]43C)C2C1 (some centres not stated) | -0.476% (active)
15 | C#CCOc1ccc(/C=N/Nc2nc(-c3cc4cc(OC)ccc4oc3=O)cs2)cc1OC | 68.1%
16 | COc1cc(-c2nc3cc(Cl)c(Cl)cc3[nH]2)ccc1OCc1nnc(-c2cccs2)o1 | 63.9%
17 | COc1ccc(N2N=C(c3ccc4c(c3)OCO4)CC2c2cccc(NC(=O)CCCNS(=O)(=O)c3ccc(F)cc3)c2)cc1 (configuration not stated) | 67.2%
18 | C=C1CC[C@@H]2[C@]3(C)COC(c4ccccc4)O[C@@H]3CC[C@@]2(C)[C@@H]1C/C=C1/C(=O)OCC1OC(C)=O (some centres not stated) | 61.5%
19 | Cc1sc2c(c1C)C(c1ccc(Cl)cc1)=N[C@@H](CC(=O)NCCCCCNC(=O)COc1ccc(C3CCC(=O)NC3=O)cc1)c1nnc(C)n1-2 (some centres not stated) | 25%

Tested on: NCI/ADR-RES ovarian
Assay: as above
Conditions: 10 µM unless noted

Row | SMILES | growth
20 | COc1c(F)ccc(C(=O)Nc2ccc3nc(NC(=O)C4CCCN(S(=O)(=O)c5ccc(Br)s5)C4)sc3c2)c1F (configuration not stated) | 84.8%
21 | Cc1ccc(-c2nc(Nc3ccccc3S(N)(=O)=O)c3ccccc3n2)cc1 | 55.7%
22 | Clc1cccc(Cl)c1/C=C/c1cc(/C=C/c2ccc(Br)cc2)c2ccccc2n1 | 95.5%
23 | COc1ccc(/C=C/c2n(Cc3ccc4ccccc4c3)c3ccccc3[n+]2Cc2ccc3ccccc3c2)cc1 | -53.4% (active)
24 | C#CCOc1cc(N(CC)CC)ccc1C(C(=O)NC(C)(C)C)N(C(=O)C1CCc2cc(F)ccc2O1)c1ccc(Br)cc1 (configuration not stated) | 89.4%
25 | CSc1ccc(C(=O)Nc2ccc3nnn(/C(C#N)=C/c4ccccn4)c3c2)cc1 | 11.2%
26 | COC(=O)/C=C/c1cccc2c1C(=O)NC(C)(c1cc3ccccc3oc1=O)N2 (configuration not stated) | 80.1%
27 | O=C(COc1ccc2c(c1)CCCC(=O)N2)NCc1ccccc1 | 80.2%
28 | COc1ccc(Cc2nn(CC(=O)N/N=C/c3ccc(F)cc3)c(=O)c3c(C)noc23)cc1 | 38.4%
29 | CCCSc1nc(NCCc2c[nH]c3ccccc23)c(C#N)c(-c2ccc(F)cc2)n1 | 49.5%
30 | O=C(O)Cn1c(O)c(/C=C2/C=c3cc4c(cc3=NC2=O)OCCO4)sc1=S | 103%
31 | COc1ccc(C(=O)/C=C/c2ccc(OCc3ccc(F)cc3)c(OC)c2)cc1OC | 11%
32 | Cn1cc(-c2cc(N)n3nc(-c4c[nH]c5ccccc45)cc3n2)c2cc(Br)cnc21 | -44.6% (active)
33 | CC(=O)/C=C/c1cccc2c1C(=O)NC(C)(c1cc3cc(Br)ccc3oc1=O)N2 (configuration not stated) | 32.9%
34 | CCN(CC)c1ccc(/C=N/Nc2nc(-c3ccc(Br)cc3)cs2)c(O)c1 | 95.3%
35 | CC1(C)CC[C@]2(C(=O)O)CC[C@]3(C)C(=CCC4[C@@]5(C)C[C@@H](O)[C@@H]6OC(c7ccco7)OC[C@@]6(C)C5CC[C@]43C)C2C1 (some centres not stated) | 35.6%
36 | C/C(=N\N=C\c1cc([N+](=O)[O-])ccc1Cl)c1ccc2c(c1)Nc1ccccc1S2 | 55%
37 | CN(C)c1nc(NCCNS(=O)(=O)c2ccc(C3=Nc4c(N)nc(N)nc4NC(c4ccc(C(F)(F)F)cc4)C3)cc2)nc(Nc2ccc(F)cc2)n1 (configuration not stated) | 92.9%
38 | Cn1cc(-c2cc(N)n3nc(-c4cn(C)c5ccc(Cl)cc45)cc3n2)c2ccccc21 | 105%

Row | SMILES | growth
39 | O=C(/C=C/c1ccc(-c2ccccc2)cc1)c1nc2ccccc2n1Cc1ccc(Br)cc1 | 47.1%
40 | COc1cc2c(c(OC)c1OC)C(=O)CC(c1cccc(NC(=O)c3cc(NC(=O)[C@H](CO)NC(=O)OC(C)(C)C)ccc3Cl)c1)O2 (some centres not stated) | 76.4%
41 | CC(=O)c1cccc(NC(=O)CCC(=O)NS(=O)(=O)c2ccc(C)cc2)c1 | 112%
42 | C#CCOc1ccc(/C=N/Nc2nc(-c3ccc(F)cc3)cs2)cc1OC | 32.2%
43 | CC1(C)CC[C@]2(C(=O)O)CC[C@]3(C)C(=CCC4[C@@]5(C)C[C@@H](O)[C@@H]6OC(c7ccccc7Br)OC[C@@]6(C)C5CC[C@]43C)C2C1 (some centres not stated) | 11.5%
44 | COc1cc2oc(-c3cccc(C(=O)Nc4ccc(Cl)cc4)c3)cc(=O)c2c(OCCNC(=O)[C@H](CCC(=O)OC(C)(C)C)NC(=O)OC(C)(C)C)c1OC | 91.5%
45 | O=C(O)c1ccc(-c2ccc(/C=N/NC(=O)c3[nH]c4ccc(Br)cc4c3-c3ccccc3)o2)cc1 | 18.1%
46 | CCCCc1c(Nn2cnnn2)no[n+]1[O-] | 58.2%
47 | CC1=C(C(=O)OCc2ccccc2)C(c2c(O)cc(O)cc2O)n2c(nc3ccccc32)N1 (configuration not stated) | 31%
48 | O=C(/C=C/c1cccc(OCc2ccccc2)c1)c1nc2ccccc2[nH]1 | 64.5%
49 | CC(=O)OCC1OC(OC2C(COC(C)=O)OC(n3cc(COc4ccc5ccc(=O)oc5c4)nn3)C(OC(C)=O)C2OC(C)=O)C(OC(C)=O)C(OC(C)=O)C1OC(C)=O (configuration not stated) | 99.9%
50 | COc1ccc2oc3c4[nH]c5ccccc5c4c4c(c3c2c1)C(=O)N(C(=O)OC(C)(C)C)C4=O | -17.9% (active)
51 | O=C(c1ccccc1)c1ccc2nc(-c3ccc(F)cc3)[nH]c2c1 | 58.3%
52 | CC1(C)CC[C@]2(C(=O)Nc3ccc(Br)cc3)CC[C@]3(C)C(=CCC4[C@@]5(C)C[C@@H](O)[C@H](O)[C@@](C)(CO)C5CC[C@]43C)C2C1 (some centres not stated) | 14.7%
53 | C#CCOc1ccc(/C=N/Nc2nc(-c3cc4cc(OC)ccc4oc3=O)cs2)cc1OC | 50.5%
54 | COc1cc(-c2nc3cc(Cl)c(Cl)cc3[nH]2)ccc1OCc1nnc(-c2cccs2)o1 | 39.5%
55 | COc1ccc(N2N=C(c3ccc4c(c3)OCO4)CC2c2cccc(NC(=O)CCCNS(=O)(=O)c3ccc(F)cc3)c2)cc1 (configuration not stated) | 84.5%
56 | C=C1CC[C@@H]2[C@]3(C)COC(c4ccccc4)O[C@@H]3CC[C@@]2(C)[C@@H]1C/C=C1/C(=O)OCC1OC(C)=O (some centres not stated) | -73.1% (active)
57 | Cc1sc2c(c1C)C(c1ccc(Cl)cc1)=N[C@@H](CC(=O)NCCCCCNC(=O)COc1ccc(C3CCC(=O)NC3=O)cc1)c1nnc(C)n1-2 (some centres not stated) | 97.3%
